Screening data from PubChem.
ALOX12 inh = ALOX12 (human) lipoxygenase inhibition | actives 1.1% (n = 580,000) | Potency, µM (highest dose often 108 µM), inactives show at the top dose activity change, negative = inhibition, usual class: inhibitors | purified 12hLO, xylenol orange hydroperoxide absorbance; further: on the % scale 0 is the no-effect control and ±100 the full control effect
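Hydroperoxide product was detected by ferrous iron/xylenol orange as the 573 to 405 nm absorbance ratio. Arachidonic acid at 40 uM (final) was turned over for 30 min at room temperature by 150 nM human 12hLO, pH 7.0 Hepes buffer, after 15 min compound preincubation.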
Sfp PPTase inh = inhibitors of Bacillus subtilis Sfp phosphopantetheinyl transferase | Q9F4F7 | Biochemical Sfp PPTase activity, qHTS | Potency, µM, inactives show largest response in the series, negative = inhibition, actives largely listed as inhibitors | actives 3.5% (n = 310,000);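 further: the enzyme is Sfp with the accession as filed and its product quenches rhodamine fluorescence; 0% = enzyme reaction without inhibitor and -100% = no enzyme wells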
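Step 1, compound plus 15 nM Sfp-PPTase, 15 min, room temperature. Step 2, add rhodamine-CoA (5 uM) and BHQ-2-YbbR (12.5 uM). Step 3, read 525/598 nm fluorescence at 0 and 30 min.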
BAZ2B inh = inhibitors of human BAZ2B bromodomain | AlphaScreen BAZ2B-H3K14Ac peptide displacement | Potency, µM (series often up to 114 µM), inactives show at the top dose activity change, negative = inhibition, most hits filed as inhibitors | AID 504333 | actives 4.4% (n = 360,000) | Q9UIF8; further: on the % scale 0 is the no-effect control and ±100 the full control effect; nearly all actives have a fitted effect of over 60% in size
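Multi-concentration screen (max 110 uM) measuring displacement of acetylated histone H3 peptide from BAZ2B by AlphaScreen, using 50 nM protein, 50 nM peptide and 10 ug/mL streptavidin donor plus Ni-chelate acceptor beads.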
G9a block = inhibitors of human histone lysine methyltransferase G9a | Potency, µM (series often up to 102 µM), for the others: at the highest dose activity, negative = inhibition, most hits filed as inhibitors | actives 8.8% (n = 350,000) | AID 504332 | G9a H3K9 monomethylation, AlphaScreen, 2 h; further: on the % scale 0 is the no-effect control and ±100 the full control effect; nearly all actives have a fitted effect of over 75% in size
Target sequence (Q96KQ7 913-1193 limits assumed): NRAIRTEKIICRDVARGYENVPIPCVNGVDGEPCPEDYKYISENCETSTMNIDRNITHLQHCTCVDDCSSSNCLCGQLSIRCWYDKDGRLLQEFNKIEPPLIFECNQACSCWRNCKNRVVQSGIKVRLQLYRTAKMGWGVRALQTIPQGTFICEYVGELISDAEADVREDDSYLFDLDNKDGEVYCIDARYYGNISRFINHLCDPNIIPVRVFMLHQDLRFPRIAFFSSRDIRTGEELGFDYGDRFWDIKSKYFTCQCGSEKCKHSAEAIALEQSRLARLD
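AlphaScreen read-out: biotin-H3K9 peptide (500 nM) methylation by 20 nM enzyme with 20 uM SAM, 2 h at room temperature after 15 min compound preincubation; anti-monomethyl H3K9 antibody plus donor/acceptor beads, 10 min dark.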
HP1b chromo inh = blocks HP1-beta chromodomain binding to methylated histone tails; actives 0.56% (n = 390,000); P83916; AlphaScreen HP1-beta / biotin-H3K9me3 peptide binding; Potency, µM (highest dose often 114 µM), inactives show at the top dose activity change, negative = inhibition, actives largely listed as inhibitors; further: nearly all actives have a fitted effect of over 70% in size
Target sequence (P83916 whole entry, looked up): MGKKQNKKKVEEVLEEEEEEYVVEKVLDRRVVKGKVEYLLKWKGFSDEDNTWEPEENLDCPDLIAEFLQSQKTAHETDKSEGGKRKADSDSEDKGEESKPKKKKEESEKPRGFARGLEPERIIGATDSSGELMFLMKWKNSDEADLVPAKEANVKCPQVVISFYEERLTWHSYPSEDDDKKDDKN
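AlphaScreen: HP1-beta (50 nM) preformed 30 min with biotin-H3(1-18)K9me3 peptide (50 nM) in PBS pH 7.4, 0.01% Tween-20. Compound added for 30 min at RT, then streptavidin donor/nickel chelate acceptor beads (10 ug/mL) for 30 min.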
JMJD2A Tudor inh = inhibitors of human JMJD2A Tudor domain | AlphaScreen JMJD2A-Tudor / H3K4me3 peptide binding | Potency, µM (series often up to 114 µM), for the others: top-dose activity change, negative = inhibition, most hits filed as inhibitors | actives 4.4% (n = 390,000) | AID 504339; further: on the % scale 0 is the no-effect control and ±100 the full control effect; nearly all actives have a fitted effect of over 50% in size
* hit, by the source's call; ? = inconclusive; nt = no result given; [ ] = dose if it differs, or a comment. The list is not random: actives were taken first. Their share in the collection is about 8.7%. The call rests on the fitted dose curve; in most records, active means well fitted curve in the direction sought with a large enough effect; inconclusive means small, poorly fitted or top-dose-only effect, or another doubt; inactive means no such curve, though single readings can be large; an effect the other way counts as inactive or inconclusive. Potency means the concentration at half of the fitted maximal effect.

SMILES | ALOX12 inh | Sfp PPTase inh | BAZ2B inh | G9a block | HP1b chromo inh | JMJD2A Tudor inh
CCc1c(C)sc(NC(=O)c2cc(C)on2)c1C#N | -26% | -5% | 2% | nt | 5% | -9%
CCCc1noc(-c2cccn3c(CNC(=O)c4ccc(C)cc4)nnc23)n1 | 90% | nt | nt | nt | nt | nt
CCN(CC)c1ccc(/C=N/NS(=O)(=O)c2ccc(Cl)cc2)cc1 | 32µM* | nt | nt | nt | nt | nt
NS(=O)(=O)c1ccc(NC(=O)C2Cc3ccccc3CN2C(=O)c2ccco2)cc1 (centres undefined) | -27% | -22% | 50µM* | 50µM* | ? | 40µM*
COc1ccc(NC(=O)Cn2c(C)cc3nc4n(c(=O)c32)CCCCC4)cc1Cl | 3% | nt | nt | nt | nt | nt
C/C(Cl)=C/C[N+](C)(C/C=C(\C)Cl)Cc1ccccc1 (centres undefined) | -33% | nt | nt | nt | nt | nt
O=C(Cc1cccs1)N1CCC(Nc2cccnc2)C1 (centres undefined) | 41% | nt | nt | nt | nt | nt
O=C(c1ccc(C(F)(F)F)cc1)N1CCCC2(CC(c3cccnc3)=NO2)C1 (centres undefined) | 5%[6.33 µM] | nt | nt | nt | nt | nt
O=C(c1cc2ccccc2[nH]1)N1CCN(S(=O)(=O)c2cccs2)CC1 | -23% | nt | nt | nt | nt | nt
O=C(COC(=O)c1ccc(Br)o1)NCc1ccco1 | 0% | nt | nt | nt | -7% | 79µM*
Cc1oc(-c2ccccc2)cc1C(=O)Nc1cccc(/C=C/C(=O)O)c1 | -12% | 2% | 45µM* | -50% | ? | ?
CCOc1cc(/C=C/C(=O)c2ccc(Cl)cc2)cc(Cl)c1O | 7.9µM* | nt | nt | nt | nt | nt
OC1(CN2CCN(c3cnccn3)CC2)CNCCOC1 (centres undefined) | 10µM* | nt | nt | nt | nt | nt
COCC1(C(=O)N2CCOC(c3ccc4cc(OC)ccc4c3)C2)CCC1 (centres undefined) | 2% | nt | nt | nt | nt | nt
O=C(O)CN1C(=O)S/C(=C\c2cccnc2)C1=O | -111% | 56µM* | 50µM* | nt | 6%[57 µM] | -18%
COc1cc(CN2CCC(C(=O)N3CCCC(C)C3)CC2)cc(Br)c1O (centres undefined) | ? | -18% | 22µM* | 7.9µM* | ? | ?
COc1cc(NC(=O)CCc2ccccc2)nc(OC)n1 | -1% | 2% | 12% | 9%[59 µM] | 26% | 4%
Cc1ccc(C(=O)NC(=S)Nc2ccc(CN3CCOCC3)cc2)cc1 | 35µM* | 12% | -23% | -23% | -11% | -18%
Cc1ccc[n+](-c2nc([O-])sc2/C=N/Nc2ccc([N+](=O)[O-])cc2)c1 | 0% | -8% | 40µM* | 11µM* | 4% | -18%
CCN1C(=C2C(=O)c3ccccc3C2=O)C=Cc2ccccc21 | ? | 5% | -38% | -20% | 38% | -28%
Cc1ccc(Nc2c(-c3ccc(C)cc3)nc3c(C)cccn23)cc1 | ? | nt | nt | 11µM* | ? | ?
CCCn1c(N)c(N(CCOC)C(=O)c2ccc(OC(F)(F)F)cc2)c(=O)[nH]c1=O | 4% | nt | nt | nt | nt | nt
O=C(Oc1ccc(C(=S)N2CCOCC2)cc1)c1cccc(Cl)c1 | 16% | 40µM* | -30% | 45µM* | ? | -22%
COc1ccccc1-c1cc(C(=O)O)c2cc(C)cc(C)c2n1 | 28µM* | nt | nt | nt | nt | nt
O=c1c2ccccc2[nH]c(=S)n1Cc1cccnc1 | 1% | 1% | 1% | -7%[59 µM] | -22% | 28µM*
SMILES | ALOX12 inh | Sfp PPTase inh | BAZ2B inh | G9a block | HP1b chromo inh | JMJD2A Tudor inh
CCCCCC(=O)N1CC2(CC(c3cccc(NC(=O)[C@@H]4CCC(=O)N4)c3)=NO2)C[C@@H]1C(N)=O (some centres undefined) | ? | 9% | 1% | 0%[12.7 µM] | 13% | -24%
O=C(NC(=S)N1CCN(c2ccc(O)cc2)CC1)c1cccs1 | -22% | -13% | ? | nt | 15% | -27%
CC1=C(/C=C/C(C)=C/C=C/C(C)=C/C(=O)O)C(C)(C)CCC1O (centres undefined) | ? | 5% | nt | -12%[59 µM] | nt | nt
CCOC(=O)c1cc(-c2ccccc2)nn1Cc1cc(CC)no1 | -119% | nt | 111% | 21%[2.33 µM] | 180% | 97%
COc1ccccc1CNC(=O)CSC(=S)N1CCCC1 | 4% | nt | -2% | 11µM* | 19% | -11%
CC1(C)CC(CN2CCC3(CC2)CC(=O)N(Cc2ccccc2)C3)CCO1 (centres undefined) | 10% | nt | nt | nt | nt | nt
COc1ccc(Nc2cc(NCCCO)c([N+](=O)[O-])c3nonc23)cc1 | 0% | 8% | -8% | -3% | 18% | -6%
Cc1cc(N/N=C/c2cccc(Cl)c2)nc(-n2nc(C)cc2C)n1 | 204% | 16% | -28% | -1% | 19% | -28%
Cc1ccc(C)c(S(=O)(=O)N2CCN(C(=O)c3ccc(N4CCCC4)c([N+](=O)[O-])c3)CC2)c1 | -7% | -2% | ? | 32µM* | -10% | ?
O=C1CCCN1CCCN1C(=O)[C@H]2CN(Cc3ccc(F)c(Cl)c3)C[C@H]2C1=O | 64% | nt | nt | nt | nt | nt
COc1cc(NC(=O)NC(C)c2ccc(Cl)cc2Cl)cc(OC)c1OC (centres undefined) | 53% | nt | nt | nt | nt | nt
N#Cc1nc(-c2ccccc2Cl)oc1NCc1ccccc1Cl | -11% | nt | nt | nt | nt | nt
NCCc1cccc(CN2CCC(Oc3cccc(F)c3)CC2)c1 | -5% | nt | nt | nt | nt | nt
CC1=Nn2c(nnc2C2CCCCC2)SC1 | 0% | 79µM* | -15% | -49%[59 µM] | 2% | -8%
COc1ccc(NC(=O)CN2CCN(CC(=O)Nc3ccccc3Cl)CC2)c(OC)c1 | 0% | 16% | -1% | 45µM* | 29% | -12%
COc1cccc(-c2nn(-c3ccccc3)cc2CN(C)Cc2c(C)nc3ccccn23)c1 | -5% | 56µM* | -38% | ? | -28% | 56µM*
O=C(N/N=C/c1cccs1)c1cc(-c2cccs2)nc2ccccc12 | 50% | nt | nt | nt | nt | nt
CCCNC(=O)CSc1nnc(N2CCCCC2)n1-c1ccc(C)cc1 | 26% | nt | nt | nt | nt | nt
COc1ccc(CCNC(=O)CSC2=NS(=O)(=O)c3cc(Cl)ccc3N2)cc1OC | -26% | nt | 6% | -40% | -9% | -1%
CC(=O)C1=C(C)NC(SCC(N)=O)=C(C#N)C1C (centres undefined) | 473% | 40µM* | -8% | ? | ? | 13µM*
Cc1c2c(=O)n(-c3nc4ccccc4s3)nc-2cc(O)n1Cc1ccccc1 | nt | -27% | 40µM* | nt | 18% | -27%
CCOC(=O)c1c(NC(=O)COC(=O)c2ccc(O)cc2)sc(C(=O)NC)c1C | 5% | nt | nt | nt | 25% | -27%
